TLR4-MyD88 inh: blocks binding of human TLR4 to MyD88. Cell-based TLR4-MyD88 binding inhibition assay. inhibition, % at 10 µM. O00206. AID 811. 16,000 tested, 0.06% active; in the data active = inhibition above about 45%
S1P1 ag: S1P1 (human) receptor agonism | AID 1044 | activation, % at 4.5 µM | 16,000 tested, 1.5% active | P21453 | S1P1 agonist cell-based reporter assay; in the data active = activation above about 80%
Target sequence (P21453 whole entry, looked up): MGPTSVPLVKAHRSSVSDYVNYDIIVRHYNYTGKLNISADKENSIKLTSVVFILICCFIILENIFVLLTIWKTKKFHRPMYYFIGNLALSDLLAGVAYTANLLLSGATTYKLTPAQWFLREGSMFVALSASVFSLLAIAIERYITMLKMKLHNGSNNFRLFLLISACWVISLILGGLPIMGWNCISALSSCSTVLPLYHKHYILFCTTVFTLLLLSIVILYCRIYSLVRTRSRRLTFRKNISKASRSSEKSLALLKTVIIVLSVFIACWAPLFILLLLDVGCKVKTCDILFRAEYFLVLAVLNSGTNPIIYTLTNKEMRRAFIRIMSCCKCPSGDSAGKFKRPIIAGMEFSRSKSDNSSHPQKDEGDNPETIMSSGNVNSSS
rat GALR2 agon: activates the rat galanin receptor 2 | O08726 | cell-based GALR2 agonist screen | activation, % at 10 µM | 16,000 tested, 0.5% active; in the data active = activation above about 15%
KOR antag MB: blocks the human kappa opioid receptor, Maybridge compounds; P41145; 16,000 tested, 0.4% active; inhibition, % at 9 µM; OPRK1 cells, antagonist mode, fluorescence readout; in the data active = inhibition above about 50%
Large screens that a line does not name were inactive. Most compounds without a hit are left out; they make up all but 2.6% or so of the library.

O=[N+]([O-])c1c(N2CCOCC2)ccc2nsnc12	rat GALR2 agon 55.5
Cc1ccc(S(=O)(=O)NC(=O)N(C)CCc2ccccn2)cc1	none
Cc1ccc(C)n1-c1cccc([N+](=O)[O-])c1	none
COc1ccc(OC)c(NC(=O)C(=O)NC2CC(C)CC(C)(C)C2)c1 (configuration not stated)	none
O=C(NCC(O)COCc1ccccc1)c1ccccc1 (configuration not stated)	rat GALR2 agon 29.1
CC(C)(C)c1cc(C(=O)NCc2ccc(C#N)cc2)n(Cc2ccccc2)n1	none
Cn1c(-c2ncc(C(F)(F)F)cc2Cl)n[nH]c1=S	S1P1 ag 92.9
CCOC(=O)c1sc(N/N=C/c2cccs2)c2c1CC(C)(C)CC2=O	rat GALR2 agon 19.3
CCN1CCCC1CNC(=O)NC(=O)c1ccc([N+](=O)[O-])cc1 (configuration not stated)	S1P1 ag 85.4
Oc1[nH]c2ccccc2c1N=Nc1nnc(-c2ccccc2)c(-c2ccccc2)n1	S1P1 ag 96.2
N#C/C(=C\Nc1cc(C(F)(F)F)cc(C(F)(F)F)c1)S(=O)(=O)c1ccc(Cl)cc1	S1P1 ag 86.6
O=C1CN(c2ccccc2)C(=O)N1c1ccccc1	none
N#C/C(N=Cc1ccc(Cl)cc1)=C(\C#N)NC(=O)Nc1ccc(OC(F)(F)F)cc1	S1P1 ag 100.5
CC(C)(C)c1cc(C(=O)NNC(=S)Nc2ccccc2)n(Cc2ccc(Cl)cc2Cl)n1	S1P1 ag 101.0
N#CCCN(CC1CCCO1)S(=O)(=O)c1cccc2nsnc12 (configuration not stated)	none
COc1ccc(N=Nc2ccc(OC)c(OC)c2)cc1OC	S1P1 ag 92.7
O=C(N/N=C/c1cccnc1)N/N=C/c1cccnc1	none
Cc1c(C)c(C)c(C(=O)c2ccccc2C(=O)NN)c(C)c1C	S1P1 ag 81.0
c1ccc2cc3sccc3cc2c1	none
O=C(O)CSCC(=O)Nc1cccc2c1CCCC2	rat GALR2 agon 24.4
FC(F)(F)c1cc(-c2nsc(N3CCOCC3)n2)cc(C(F)(F)F)c1	rat GALR2 agon 21.8
O=C(c1cccs1)N1CCc2ccccc2C1	rat GALR2 agon 34.0
O=[N+]([O-])c1cc(C2SCCS2)ccc1Sc1ccc(Cl)cc1	none
Cc1nnsc1C(=O)Nc1ccc(-n2nc(C(F)(F)F)cc2C(F)(F)F)cc1	S1P1 ag 98.7 (no result: TLR4-MyD88 inh)
COc1ncc(C(=O)NNC(=S)NC2CCCCC2)cc1[N+](=O)[O-]	none
N#C/C(=C\c1ccc(Cl)cc1)S(=O)(=O)c1ccc(F)cc1	none
CCOC(=O)c1cnn(-c2nc(-c3ccccc3)cs2)c1C(F)(F)F	S1P1 ag 82.3
CN(CCc1ccccn1)C(=O)c1nccnc1C(=O)O	S1P1 ag 94.5
CC(=O)/C(=C\N(C)C)SCc1ccccc1C	S1P1 ag 96.6
N/C(=N\O)c1ccc(Oc2ccc(Cl)cc2)nc1	none
O=[N+]([O-])c1ccc(/C=N/Nc2c(Cl)cc(Cl)cc2Cl)s1	none
Cc1nc(C(=O)NCC(=O)c2cccc(Cl)c2)c(C(F)(F)F)o1	S1P1 ag 91.6
N#C/C(=C\Nc1cccnc1)S(=O)(=O)c1ccc(Cl)cc1	none
OCCCNNC(=S)Nc1ccc(Cl)cc1Cl	none
FC(F)(F)c1cc(N=NN2CCOCC2)cc(C(F)(F)F)c1	none
O=c1[nH]c2ccccc2nc1-c1c[nH]c2ccccc12	rat GALR2 agon 81.6
O=S(=O)(Nc1cc(C(F)(F)F)ccc1F)c1cc(C(F)(F)F)ccc1Cl	S1P1 ag 85.5
Cc1cc(C(=O)Nc2nc3ccc(Cl)cc3s2)nn1C	S1P1 ag 102.5
COc1cc(C(=O)NC2CC(C)CC(C)(C)C2)cc(OC)c1OC (configuration not stated)	S1P1 ag 108.8
COc1cccc(/C=C2/SC(=S)N(CCc3ccccc3)C2=O)c1O	none
COc1ccc(OC)c(Nc2ncnc(N)n2)c1	none
CCOC(=O)c1cn[nH]c1C(F)(F)F	none
S=C(NNc1c(Cl)cncc1Cl)Nc1ccc(Cl)cc1Cl	S1P1 ag 118.5, KOR antag MB 62.3
N#Cc1c2ccccc2cn1Cc1cccc(Cl)c1	S1P1 ag 92.7 (no result: TLR4-MyD88 inh)
Cc1csc2sc(/C=C(\C#N)C(=O)c3ccc(Cl)cc3)c(C)c12	none
COc1ccc(CC(C)=C(C#N)C#N)cc1OC	none
Cc1cc(N=Nc2cccc(C(F)(F)F)c2)ccc1N	S1P1 ag 100.7
O=C(Nc1ccncc1)c1ccccc1	none
C/C(=N\OC(=O)c1ccc(Cl)cc1)c1csc2ccccc12	none
COc1ccc(/C(C)=N/O)cc1CN1CCCC1	none
COC(=O)c1c([N+](=O)[O-])c(C)nn1C	none
CC(C)(C)OC(=O)N[C@@H](Cc1ccccc1)C(=O)NNC(=S)CC1CCCO1 (some centres not stated)	none
FC(F)(F)Oc1ccc(-c2noc(-c3ccno3)n2)cc1	S1P1 ag 90.9
Oc1c(Cl)cc(Cl)cc1C1Nc2cc(Cl)c(C(F)(F)F)cc2N1 (configuration not stated)	S1P1 ag 106.2, KOR antag MB 57.4
O=C1CCC2=C(CCCC2)N1c1ccccc1	TLR4-MyD88 inh 45.2
COc1ccc(N=Nc2cc(C)c(O)c(CN3CCCCC3)c2)cc1	S1P1 ag 101.4

Assay outcomes from PubChem BioAssay.
